# High-throughput results from PubChem BioAssay.
# PrPC surface inh = inhibitors of human cell surface prion protein PrPC, primary screen, cell-based, TR-FRET | actives 0.43% (n = 370,000) | Major prion protein (Homo sapiens), P04156 | TR-FRET read-out | inhibition, % at 13.8 µM; in the data active means inhibition above about 24%; further: 0% = median of the test wells and 100% = reference compound wells
# GDH-TPI counter = GDH-TPI coupling enzyme inhibitors, primary screen, artefact control for M. tuberculosis FBA inhibitor project, biochemical, absorbance, full deck; GDH-TPI coupled enzyme counterscreen, NADH absorbance; inhibition, % at 4.8 µM; actives 1.2% (n = 360,000); AID 588335, 2011; in the data active means inhibition above about 30%;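 further: 0% = DMSO wells and 100% = wells lacking the enzyme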
# FBA Mtb inh = Mtb FBA enzyme inhibitors, primary screen, biochemical, fluorescence, strain H37Rv. purified M. tuberculosis FBA, fluorescence read-out. AID 588726, 2011. inhibition, % at 1 µM. actives 2.3% (n = 360,000); in the data active means inhibition above about 27%;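 further: 0% = vehicle and 100% = reference inhibitor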
# Target sequence (P9WQA3 whole entry, looked up): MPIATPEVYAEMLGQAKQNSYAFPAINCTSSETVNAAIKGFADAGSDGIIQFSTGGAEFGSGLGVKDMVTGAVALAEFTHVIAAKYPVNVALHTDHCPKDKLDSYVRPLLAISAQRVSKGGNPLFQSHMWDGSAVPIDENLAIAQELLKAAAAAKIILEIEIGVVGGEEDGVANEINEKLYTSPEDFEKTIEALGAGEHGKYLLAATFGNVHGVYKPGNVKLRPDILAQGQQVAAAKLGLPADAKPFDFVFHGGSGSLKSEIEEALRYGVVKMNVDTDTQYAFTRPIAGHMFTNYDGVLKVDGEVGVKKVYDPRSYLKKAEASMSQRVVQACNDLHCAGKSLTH
# PfHsp40 rescue = rescue of yeast from PfHsp40 toxicity, primary screen, S. cerevisiae, ATP luminescence | growth rescue, % at 12.5 µM | AID 504582, 2011 | S. cerevisiae expressing PfHsp40, growth rescue | actives 0.68% (n = 340,000); in the data active means growth rescue above about 28%, passing the limit was not always enough;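 further: yeast W303a lacking pdr1 and pdr3 grown in galactose medium; growth measured after three days at 30 °C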
# PrP 5UTR inh = inhibition of PrP 5' UTR reporter expression. cell-based PrP 5' UTR mRNA reporter, plate reader. inhibition, % (test concentration not listed). actives 0.35% (n = 340,000). AID 488862, 2010; in the data active means inhibition above about 52%; further: 0 = median of the neutral control wells
# BJeLR lethal = MLPCN primary cell-based screen for lethality selective to Ras in HRASV12 cells. BJeLR (HRASV12) viability, CellTiter-Glo ATP luminescence, 48 h. inhibition, % (test concentration not listed). actives 0.17% (n = 300,000). AID 1554, 2009; in the data active means inhibition above about 50%
# An asterisk follows results filed as active; · = not tested or not shown; + = active, no number. Rows were chosen to be rich in hits. Some 4.5% of all compounds tested hit in one or more screens of this group.
SMILES,PrPC surface inh,GDH-TPI counter,FBA Mtb inh,PfHsp40 rescue,PrP 5UTR inh,BJeLR lethal
CCN1CCN(C(=S)NC(=O)c2cccc(Br)c2)CC1,-5,10,-3,2,-9,·
Cc1cccc(NC(=O)COC(=O)c2ccc([N+](=O)[O-])o2)c1C,-23,-5,-3,53*,-13,5
COC(CNC(=O)Cc1c(C)nc2c(-c3ccccc3)c(C)nn2c1C)OC,0,-2,-12,-1,-43,6
COc1ccc(-c2nnc(NC(=O)c3cc(C)on3)s2)cc1,4,35*,2,1,-5,0
CCOc1ccc(NC(=O)CN(C)C(=O)CC(NC(=O)c2ccccc2)c2ccccc2)cc1OCC (centres undefined),-5,0,-4,0,-11,-5
Cn1ccnc1C(=O)Cc1ccc([N+](=O)[O-])cc1,-16,-2,3,·,·,-8
O=C(CSc1nc2sc3c(c2c(=O)n1-c1ccc(Cl)cc1)CCC3)Nc1ccc(C(=O)O)cc1,3,·,·,·,·,·
C[C@@]12C(=O)Nc3cc(Cl)ccc3C(=O)N1[C@H]1c3ccccc3OC[C@@H]1[C@@H]2c1ccccc1,·,2,1,1,-44,·
NC(N)=NCCC[C@H](NC(=O)OCc1ccccc1)C(=O)O,-4,-8,-2,0,-10,9
COC(=O)C1Cc2ccccc2CN1C(=O)CCl (centres undefined),-10,4,1,41*,-3,-10
c1ccc(Nc2ccccn2)cc1,-4,3,-1,-1,-28,1
Clc1ccc(-c2cn3cccnc3n2)cc1Cl,-6,15,70*,0,-60,5
O=C(/C=C/c1c(F)cccc1Cl)c1ccc(O)cc1,-3,23,-7,37*,-18,2
CC(=O)c1ccc(OCCCC(=O)OCC(=O)N2CCN(S(=O)(=O)c3ccc(C)cc3C)CC2)cc1,4,-8,0,0,-8,·
Cc1ccc(-n2nc3c(=O)n(CCCC(=O)NCc4ccc(C)o4)nc(C)c3c2C)cc1,9,3,-1,0,-4,-11
Cc1cc(C)[n+](-c2ccc(F)cc2)c2[nH]c(=O)[nH]c(=O)c12,-2,19,+,-1,-4,-10
COc1ccc(-c2noc(N3CCC(C(=O)NCCCN4CCCC(C)C4)CC3)n2)cc1 (centres undefined),-8,11,-3,0,-22,13
COc1ccc(/C=N/NC(=O)C(=O)N2CCCC2)cc1,5,5,-1,2,-35,2
CC(C)NC(=O)N(C)C[C@H]1Oc2ccc(NC(=O)CCC(F)(F)F)cc2C(=O)N([C@H](C)CO)C[C@@H]1C,-2,10,4,-2,-9,·
Cc1cc(=O)oc2c(C)c(OC(C)C(=O)N3CC[C@@]4(O)CCCC[C@H]4C3)ccc12 (some centres undefined),2,18,24,0,-21,-5
Cc1ccc(SCCC(=O)N2CCOCC2)cc1,-1,5,0,0,-42,-6
CCOCCCNC(=O)c1c(N)n(-c2ccc(S(N)(=O)=O)cc2)c2nc3ccccc3nc12,-3,6,33*,-1,-9,1
CCCc1cc(NCCOCCO)n2c(nc3ccccc32)c1C#N,0,15,+,·,·,·
COc1cc2nc(N(C)C)nc(N)c2cc1OC,7,10,80*,2,-23,3
COc1ccc2nc(C)cc(N/N=C/c3ccc(F)cc3)c2c1,-8,6,2,-1,15,93*
SMILES,PrPC surface inh,GDH-TPI counter,FBA Mtb inh,PfHsp40 rescue,PrP 5UTR inh,BJeLR lethal
C/C(=N\NC(=O)c1ccc(N/N=C(\C)c2ccncc2)cc1)c1ccncc1,-18,31*,-4,0,-22,13
Cc1c(Cl)cccc1NS(=O)(=O)c1ccc2c(c1)C1C=CCC1C(c1ccc(C(=O)O)cc1)N2 (centres undefined),·,11,-2,35*,-32,·
O=C(c1cccnc1)C1CCCN(Cc2nc(Cc3ccccc3)no2)C1 (centres undefined),9,4,2,0,-11,-2
Cc1ccc(S(=O)(=O)N2CCN(S(=O)(=O)N3CCCCC3)CC2)cc1,4,-9,1,0,-8,4
COC(=O)C1=CN(Cc2ccccc2)C=C(C(=O)OC)C1c1cc(F)ccc1F,2,8,122*,0,-4,1
CC(=O)NC(c1cc(Cl)c2ccccc2c1O)C(C)C (centres undefined),0,8,8,1,-23,·
COc1ccc(/C=N/N2CCN(c3ccccc3OC)CC2)cc1OC,-5,11,2,-1,2,5
O=c1ccc2ccc(O)cc2o1,-2,15,+,-1,-2,·
COC(=O)c1ccc(NC(C(=O)OC)C(C)C)c([N+](=O)[O-])c1 (centres undefined),-11,-4,1,50*,-38,8
O=C(NC1CCCCC1)N(Cc1cc2cc3c(cc2[nH]c1=O)OCCO3)CC1CCCO1 (centres undefined),5,36*,23,1,-36,6
O=c1[nH]ncc(N/N=C/c2ccccc2)c1Cl,-10,80*,0,-2,-29,-20
CNC(=S)N1N=C(c2cccs2)CC1c1ccc(F)cc1 (centres undefined),-6,36*,8,-4,·,-3
COc1ccc(-c2cc3c(=O)n(CC(=O)NC4CCN(Cc5ccccc5)CC4)ncn3n2)cc1,-8,5,1,83*,-47,0
Cc1cc(NC(=O)COC(=O)c2nccnc2N)n(-c2ccccc2)n1,4,13,129*,0,-3,-3
CC(C)(C)P(=O)(NCc1ccccc1)c1ccccc1 (centres undefined),11,2,5,53*,1,·
O=C(Cc1ccc(-n2c(=O)[nH]c3ccsc3c2=O)cc1)N1CCN(c2ccc(Cl)cc2)CC1,13,6,4,-1,6,1
Cc1cc(C(=O)N/N=C/c2c[nH]c3ccccc23)c(C)o1,0,8,-3,-1,-18,-2
Cc1ccc(SCC(=O)NNC(=O)c2cncc(Br)c2)cc1,11,11,-1,-1,-30,·
CCNC(=O)OCc1cn(-c2ccc(Cl)cc2)nn1,-5,-2,3,11,-23,-3
